Source: PubChem
In the library only some 18% were active in any assay of this set; here they are far more common.
CtBP-E1A inh: qHTS Assay for Inhibitors of the CtBP/E1A Interaction; AID 651724, 2012; CtBP / adenovirus E1A interaction (AlphaScreen); 340,000 compounds, 0.49% hits; activity change, % (no concentration beside the values); AlphaScreen GST-E1A/His-CtBP binding, 1536-well; hits give low values; in the data active = activity change below about -65%; inconclusive = mostly about -30% to -63%
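Protein mix (5X: 125 nM each GST-E1A, His-CtBP) was incubated with pinned compound 2 h at 37 deg C in dark, in 50 mM Tris pH 8.0 buffer with 300 mM NaCl. Glutathione donor and nickel acceptor beads followed; AlphaScreen signal read after 1 h.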
Six1-Eya2 inh: qHTS Assay for Inhibitors of the Six1/Eya2 Interaction | Homeobox protein SIX1 (Homo sapiens) + Protein phosphatase EYA2 (Homo sapiens), … | AlphaScreen GST-Six1/His-Eya2 binding, biochemical; hits give low values | activity change, % (no concentration beside the values) | 360,000 compounds, 0.56% hits | AID 651725, 2012; in the data active = activity change below about -65%; inconclusive = mostly about -30% to -63%
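GST-Six1 + His-Eya2 (5X stock: 250/500 nM); Tris pH 8.0, 300 mM NaCl, 0.05% BSA, 0.02% Tween 20; GSH donor/Ni acceptor beads; 1 h 37 °C dark; AlphaScreen readout.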
DT40 TDP1 CPT: qHTS for Inhibitors of human tyrosyl-DNA phosphodiesterase 1 (TDP1): qHTS in cells in presence of CPT; chicken DT40 Tdp1-/-;hTDP1 cells + 20 nM CPT, ATP luminescence, 48 h; AID 686979, 2013; Potency, µM (titrated, usually from 46.2 µM), for the others: at the top dose activity change, negative = growth inhibition, hits mostly inhibitors; 420,000 compounds, 12% hits; also: potency is read from the fitted curve at half-maximal effect; nearly all actives have a fitted effect of over 55% in size
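Cell growth measured by CellTiter-Glo luminescence after a minimum 48 h, 37 C compound exposure with 20 nM CPT in Tdp1-knockout DT40 cells stably expressing hTDP1, seeded 400/well; qHTS titration format.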
DT40 TDP1 no CPT: qHTS for Inhibitors of human tyrosyl-DNA phosphodiesterase 1 (TDP1): qHTS in cells in absence of CPT; DT40 Tdp1-/- hTDP1 cells, no CPT, ATP luminescence, 48 h; Potency, µM (top dose mostly 46.2 µM), for the others: top-dose activity change, negative = growth inhibition, most hits filed as inhibitors; 420,000 compounds, 15% hits; AID 686978, 2013; also: potency is read from the fitted curve at half-maximal effect; nearly all actives have a fitted effect of over 55% in size
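Growth of hTDP1-complemented DT40 Tdp1-knockout cells is measured by ATP luminescence after at least 48 hr compound exposure at 37 °C, with DMSO substituting for the 20 nM CPT used in the parallel screen.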
IL1B secr inh: qHTS for Inhibitors of Inflammasome Signaling: IL-1-beta AlphaLISA Primary Screen; THP-1 LPS/ATP IL-1B secretion, AlphaLISA, 16 h; hits give low values; activity change, % at 57.5 µM; 360,000 compounds, 4.7% hits; AID 743279, 2014; in the data active = activity change below about -50%; inconclusive = mostly about -30% to -49%
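THP-1 cells pretreated 1 hr with compounds (up to 57.5 uM final), then stimulated with LPS (250 ng/mL final) plus ATP (1.25 mM final); secreted IL-1B measured by AlphaLISA after 16 hr, decreased signal indicating inhibition.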
TDP1 inh: qHTS Assay for Inhibitors of Tyrosyl-DNA Phosphodiesterase (TDP1). Tyrosyl-DNA phosphodiesterase 1 (Homo sapiens), Q9NUW8. recombinant TDP1, AlphaScreen DNA substrate cleavage. Potency, µM (top dose mostly 130 µM), without a hit: at the top dose activity change, negative = inhibition, actives largely listed as inhibitors. 350,000 compounds, 0.28% hits. AID 485290, 2010; also: potency is read from the fitted curve at half-maximal effect; nearly all actives have a fitted effect of over 40% in size
Target sequence (Q9NUW8 whole entry, looked up): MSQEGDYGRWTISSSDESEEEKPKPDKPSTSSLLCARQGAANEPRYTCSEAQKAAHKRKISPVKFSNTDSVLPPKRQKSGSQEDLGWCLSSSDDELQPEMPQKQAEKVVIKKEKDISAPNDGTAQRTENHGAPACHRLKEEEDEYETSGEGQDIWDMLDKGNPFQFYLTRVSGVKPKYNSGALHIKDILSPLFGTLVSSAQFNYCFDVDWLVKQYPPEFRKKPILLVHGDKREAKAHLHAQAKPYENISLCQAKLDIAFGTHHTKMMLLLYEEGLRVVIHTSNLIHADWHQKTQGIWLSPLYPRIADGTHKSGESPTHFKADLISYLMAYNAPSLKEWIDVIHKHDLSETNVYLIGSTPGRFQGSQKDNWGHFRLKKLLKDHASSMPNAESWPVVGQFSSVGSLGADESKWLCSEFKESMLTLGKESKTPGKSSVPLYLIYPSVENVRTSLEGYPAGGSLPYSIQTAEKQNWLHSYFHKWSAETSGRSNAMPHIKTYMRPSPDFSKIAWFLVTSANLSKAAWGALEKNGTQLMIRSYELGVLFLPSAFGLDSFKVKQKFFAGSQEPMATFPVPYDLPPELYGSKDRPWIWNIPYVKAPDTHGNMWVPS
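AlphaScreen read-out: signal falls as enzyme removes the 3' tyrosine-FITC from a 5'-biotinylated DNA oligo (15 nM, 5 min, RT). Enzyme was E. coli-made recombinant Tdp1 at 1 nM, exposed to compound for 15 min beforehand; beads 10 ug/ml, 10 min.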
Active calls of the source: *; ? = inconclusive; . = no result shown; [ ] = dose if it differs, or a comment. Unless noted, calls follow the shape of the dose curve; as a rule, active = well fitted curve in the direction sought with a large enough effect; inconclusive = small, poorly fitted or top-dose-only effect, or another doubt; inactive = no such curve, though single readings can be large; an effect the other way counts as inactive or inconclusive. % is scaled to controls: 0 for no effect and ±100 for the full control effect.

SMILES	CtBP-E1A inh	Six1-Eya2 inh	DT40 TDP1 CPT	DT40 TDP1 no CPT	IL1B secr inh	TDP1 inh
CN(C)S(=O)(=O)N1CCc2ccc(NC(=O)c3ccc(C(F)(F)F)cc3)cc2C1	0	6	16µM*	23µM*	?	.
O=C(NC1=NCCS1)C1CCN(S(=O)(=O)c2cc([N+](=O)[O-])ccc2Cl)CC1	6	-19	-27%	?	23	.
CCc1c(C)nc(Nc2nc(C)c3ccc(OC)cc3n2)[nH]c1=O	7	?	?	16µM*	-76*	-1%
COc1cc(/C=N/NC(=O)c2cccc(C)c2)ccc1OCC(=O)Nc1ccccc1	4	-30	?	18µM*	13	.
CN(C)CCCNC(=O)CC(c1ccccc1)c1ccccc1O (configuration not stated)	0	-9	4%	-14%	0	1%
COc1cc(-c2cc3nc(NCCN(C)C)ccn3n2)cc(OC)c1OC	-3	1	-19%	-21%	-9	.
C[C@@H]1CN([C@H](C)CO)C(=O)CCCn2cc(nn2)CO[C@H]1CN(C)C(=O)NC1CCCCC1	-15	12	14%	10%	17	.
O=C(CSc1nc(C2CC2)nc2ccccc12)Nc1ccccc1Cl	6	13	-23%	-25%	-4	.
COc1ccc(C)cc1NC(=O)C(OC(=O)c1ccc([N+](=O)[O-])o1)c1ccccc1 (configuration not stated)	-9	-16	16µM*	?	-6	6%
COc1cc(/C=C/C(=O)NCCc2ccc(S(N)(=O)=O)cc2)ccc1OCC#N	-11	-1	18µM*	-29%	10	.
COc1cccc(NC(=O)c2ccc(-c3ccccc3[N+](=O)[O-])o2)c1	3	-14	?	?	-25	6%
O=C(CN1CCCC1)Nc1ccc(OC(F)(F)F)cc1	4	-2	5%	-27%	3	.
Cc1ccccc1CNCCCSc1ncccn1	1	5	11%	7%	15	3%
O=S1(=O)CC(O)C(N(CCO)C(=S)Nc2ccccc2)C1 (configuration not stated)	6	8	17%	-3%	22	.
COc1ccccc1NC(=O)C(=O)NNS(=O)(=O)c1ccc2ccccc2c1	.	0	23µM*	26µM*	0	3%
COc1cccc(C2=NOC(C(=O)Nc3ccc4c(c3)OCO4)C2)c1OC (configuration not stated)	.	-14	-26%	?	10	.
CCOCCOC(=O)C1=C(C)N(C)C(=O)NC1c1ccccc1Cl (configuration not stated)	1	-1	-24%	-23%	0	5%
COc1ccccc1CNCC(=O)Nc1cc(S(=O)(=O)N2CCOCC2)ccc1Cl	3	0	?	16µM*	4	0%
COc1ccc(C(CNC(=O)c2oc3c(Cl)cccc3c2C)N2CCCC2)cc1 (configuration not stated)	-10	-13	16µM*	23µM*	?	.
CCN1C(=O)CC2CCCC1C2 (configuration not stated)	16	14	-2%	-5%	-7	.
COC(=O)[C@@]1(Cc2ccccc2)[C@H]2C(=O)N(Cc3ccccc3)C(=O)[C@H]2[C@H]2CN=C(SCc3ccc(C)cc3)N21	-4	-7	?	?	27	1%[56.1 µM]
O=C(Cc1coc2ccc3ccccc3c12)Nc1nccs1	-7	-1	15µM*	?	26	3%
CC1(C)CCC(=O)N2CC[C@H]3C[C@H](OC(=O)Nc4ccccc4)C[C@@H]1[C@H]32	5	6	16µM*	?	-18	.
Cc1nn(-c2ccccc2)c(C)c1/C=N/n1cnnc1	-7	5	21%	2%	43	3%
O=C(N/N=C/c1c(F)c(F)c(F)c(F)c1F)c1ccc(Cn2cc(Br)cn2)o1	14	9	16µM*	15µM*	-98*	-4%
SMILES	CtBP-E1A inh	Six1-Eya2 inh	DT40 TDP1 CPT	DT40 TDP1 no CPT	IL1B secr inh	TDP1 inh
OCCNc1ncnc2c1ncn2[C@H]1CN(C2CCCC2)C[C@@H](CO)O1	0	2	-1%	1%	22	.
COc1ccccc1CCC(=O)Nc1ccc2c(c1)c(=O)n(C)n2C	0	8	?	-18%	0	.
Cc1ccc2[nH]c(C(=O)N/N=C/c3ccccc3O)c(C)c2c1	.	2	4.6µM*	4.6µM*	96	.
O=C1CC(c2cccc(Cl)c2)Cc2nc(N3CCOCC3)ncc21 (configuration not stated)	28	24	?	21µM*	13	10%
COC(=O)[C@@]12CCCN1[C@H](c1ccc(-c3cccc(Cl)c3)c(OC)c1)[C@H]1C(=O)N(C)C(=O)[C@H]12	-6	-14	15µM*	16µM*	-8	5%
COc1cc(NC(=O)C2CCN(S(=O)(=O)c3ccc4c(c3)oc(=O)n4C)CC2)cc(OC)c1	.	.	?	21µM*	.	-1%
Cc1c[n+]([O-])cc(C)c1Oc1ccccc1	6	12	10%	-22%	23	-2%
O=C(c1cccs1)N1CCCC(c2nc3c(nnn3Cc3ccccc3Cl)c(=O)[nH]2)C1 (configuration not stated)	-13	7	?	29µM*	-6	7%
S=c1[nH]nc(-c2ccc3ccccc3n2)n1-c1ccccc1	12	5	17%	-18%	0	6%
CN(C)C(=S)Nc1nc2ccccc2s1	.	-6	3.7µM*	2.6µM*	20	7%
COC(=O)N1CCC[C@@]2(CCN(C(=O)Nc3cccc(C#N)c3)C2)C1	.	.	?	0.046µM*	.	.
COc1ccc(Cn2ccnc2SCC(=O)Nc2ccccc2)cc1	4	17	-12%	-12%	0	9%
O=c1[nH]c(=O)c2nnc(N/N=C\c3ccc(O)cc3)nc2[nH]1	-65*	-75*	20%	-16%	0	-13%
O=C(O)c1cccc(N2C(=O)C=CC2=O)c1	0	?	?	?	0	.
O=C1C=C(NC2CCCCC2)CCC1	4	2	9%	0%	30	0%
CCOC(OCC)c1cn(Cc2ccc(C(=O)c3ccccc3)cc2)nn1	.	-2	23µM*	23µM*	41	.
